The list is not random: actives were taken first. Their share in the collection is about 3.7%.
tim23-1 inh: tim23-1 yeast growth inhibition. S. cerevisiae tim23-1 growth, BacTiter-Glo luminescence, 24 h. inhibition, % at 20 µM. 330,000 compounds, 1.3% hits. AID 463212;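 active = growth inhibition of the mutant yeast at or above 50%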;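 note: temperature-sensitive mutant grown at 25 °C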
PfHsp90 set2: growth inhibition of yeast expressing Plasmodium Hsp90. S. cerevisiae expressing PfHsp90, BacTiter-Glo ATP, 48 h; yeast lacking PDR1 and PDR3 efflux regulators. inhibition, % at 9.4 µM. 310,000 compounds, 0.32% hits. AID 504621;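 active = every replicate shows inhibition above about 80%, whatever the replicate mean, limit read from the data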
TIM10 inh: growth inhibitors of TIM10 yeast strain; S. cerevisiae TIM10 strain growth, BacTiter-Glo luminescence, 24 h; inhibition, % at 10 µM; 330,000 compounds, 1.4% hits;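 active = inhibition of 40% or more at the single tested concentration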;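 note: wild-type TIM10 isogenic control strain grown at permissive 25 °C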
tim10-1 inh: tim10-1 yeast growth inhibition; S. cerevisiae tim10-1 ts strain growth, BacTiter-Glo, 24 h; inhibition, % at 20 µM; 330,000 compounds, 2.2% hits; AID 463190;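 active = inhibition of at least 40%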;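 note: mutant grown at 25 °C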
V-ATPase pHluor: yeast V-ATPase proton transport regulation by pHLuorin | S. cerevisiae, pHLuorin cytosolic pH fluorescence | response, % at 10 µM | 350,000 compounds, 0.37% hits; in the data active = response mostly above about 7.3%, no sharp cut-off; inactive = mostly below about 5.4%; note: actives read high
tim10-1 confirm: confirmation of tim10-1 mutant yeast growth inhibitors | shares compounds with tim10-1 inh | S. cerevisiae tim10-1 ts strain growth, BacTiter-Glo, 24 h | inhibition, % at 20 µM | 7,400 compounds, 56% hits;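 active = inhibition of yeast growth at or above a set limit in either of two repeat tests at 20 µM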;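 note: tim10-1 mutant grown at permissive 25 °C to find synthetic lethal compounds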
Each line names hits and unclear results; the compound was inactive in the other large screens (follow-up assays come after a bar, where shown); ! = not active in a repeat.

CCOc1ccc2nc(NCCCNS(=O)(=O)c3ccc(F)cc3)c(C#N)cc2c1	tim10-1 inh 42 | tim10-1 confirm inactive
CC(C)(C)OC(=O)N1CCC[C@H]1c1nnc(SCc2ccccc2Cl)o1	none
O=C(Nc1ncc([N+](=O)[O-])s1)c1cccs1	tim10-1 inh 43! | tim10-1 confirm 38
CCOc1ccccc1NC(=O)C(OC(=O)c1ccc(O)cc1)c1ccccc1 (stereo unspecified)	tim10-1 inh 42 | tim10-1 confirm 38
CCOC(=O)c1sc(-c2ccc(Br)cc2)cc1N	tim10-1 inh 67 | tim10-1 confirm 58
CC(C)(C)OC(=O)N1CCC[C@H]1c1nnc(SCc2cccc(Cl)c2)o1	none
O=C(c1ccc(F)c(S(=O)(=O)N2CCOCC2)c1)N1CCc2ccccc21	none
Cc1cc(OCc2cc(C(=O)NC(C)c3c(C)nn(C)c3C)no2)cc(C)c1Cl (stereo unspecified)	tim10-1 inh 45.8 | tim10-1 confirm inactive
CCC(=O)Oc1ccc(-c2nc(-c3cccnc3)no2)cc1	tim10-1 inh 47 (no result: PfHsp90 set2) | tim10-1 confirm 46
O=C(Nc1nccs1)c1ccc(Br)c(S(=O)(=O)N2CCOCC2)c1	tim10-1 inh 48 | tim10-1 confirm 32
Cc1cccc(N=c2c([N+](=O)[O-])nn(-c3ccc(Cl)cc3)n2O)c1	none
O=S(=O)(CCN1CCN(C(c2ccccc2)c2ccccc2)CC1)C(F)(F)F	tim10-1 inh 41 | tim10-1 confirm 33
O=C(O)Cn1c(SCCOc2ccc(Cl)cc2)nc2ccccc21	none
CC(C(=O)N1CCN(c2ccc(Cl)cc2)CC1)c1ncc(C(F)(F)F)cc1Cl (stereo unspecified)	tim10-1 inh 42.6 | tim10-1 confirm inactive
Cc1ccc(NS(=O)(=O)c2ccc(-c3coc(C)n3)cc2)c(Br)c1	tim10-1 inh 57 | tim10-1 confirm inactive
Cc1ccc(C(C)C)c(OCCCN2C(=O)NC(C)(C)C2=O)c1	tim10-1 inh 43 (no result: PfHsp90 set2) | tim10-1 confirm inactive
Cc1cc(C)cc(NC(=O)c2sc3nc4n(c(=O)c3c2C)CCC4)c1	tim10-1 inh 42.9 | tim10-1 confirm inactive
N#C/C(=C\C=C\c1ccccc1[N+](=O)[O-])C(=O)NCc1ccccc1	tim10-1 inh 45 | tim10-1 confirm 35
O=C(CN1CCC(n2nnc3cc(F)ccc32)CC1)Nc1ccc2c(c1)CCC2	tim10-1 inh 47 | tim10-1 confirm inactive
Cc1nc(Nc2nc(-c3ccccc3)cc(=O)[nH]2)nc2ccccc12	tim10-1 inh 43 | tim10-1 confirm inactive
COc1ccc(CN(Cc2ccccn2)C(=O)CN2C(=O)COc3ccccc32)cc1	none
CC(C)(C)OC(=O)C[C@H]1C/C=C\C[C@@H](CC(=O)NCCO)C(=O)NCCOC1=O	none
N/C(=N\OC(=O)N1CCOCC1)c1ccc(Cl)cc1	tim10-1 inh 60.9 | tim10-1 confirm 49.0
COCCn1c(-c2cccs2)nc2nc3ccccc3nc21	none
O=C(c1ccc(Cl)cc1)c1cnc(-c2ccccc2)s1	none (no result: tim23-1 inh, TIM10 inh, tim10-1 inh)
CCCNC(=O)N(CCOC)CC1CCCN(C2Cc3ccccc3C2)C1 (stereo unspecified)	none
CCOc1ccc(CCNC(=O)COC(=O)c2ccc(S(=O)(=O)N3CCCC3)cc2)cc1OCC	none
CCCN1C(=O)/C(=N\OCC(=O)NC23CC4CC(CC(C4)C2)C3)c2ccccc21	tim10-1 inh 42 | tim10-1 confirm inactive
Cn1c(N/N=C/c2cccs2)nc2c1c(=O)n(Cc1ccccc1)c(=O)n2C	tim10-1 inh 40 | tim10-1 confirm inactive
CC1(C)CC2CC(C)(CN2S(=O)(=O)c2cccc(C(N)=O)c2)C1 (stereo unspecified)	none
CCCC(C)C(=O)Nc1ccc(S(=O)(=O)Nc2nccs2)cc1 (stereo unspecified)	none
CN1CCN(c2nc(-c3cccs3)cs2)CC1	none
NC(=O)COC(=O)c1ccc(Cl)c(S(=O)(=O)N(Cc2ccccc2)c2ccc(Cl)cc2)c1	tim10-1 inh 41 | tim10-1 confirm 32

Screening results deposited in PubChem by several laboratories.
